Values joined by “and” are separate entries in the source; they are usually repeats but may differ in a detail not shown here. Equal values may be shown once. Hit rate of the full screen: of about 5,500 compounds, about 2,000 (36%) were called active. Not shown: some 18% with an inconclusive outcome. Cut-off read from the data, not from the text of the source: active = normalized growth mostly below about 0.91 (no sharp cut-off); inconclusive = no clear call, values can overlap the other calls; inactive = mostly above about 0.92. This is one part of the list.
Experiment: chemical genetic growth profiling, strain panel (AID 1159580);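 note: tested at 20 µM; growth read once vehicle control cultures reached saturation at 30 °C; 1 = growth at the plate median or of vehicle wells; lower values mean less growth of the strain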
Details: S. cerevisiae deletion strains, growth OD

Measured: normalized growth

N[C@H](Cc1ccccc1)C(=O)O
inactive: locus YAL013W, strain DEP1, hits give low values 1.02 | locus YAL021C, strain ccr4, hits give low values 1.01 | locus YAL026C, strain drs2, hits give low values 1 | locus YAL030W, strain snc1, hits give low values 1.01 | locus YBL061C, strain skt5, hits give low values 1 | locus YBR009C, strain hhf1, hits give low values 0.968 | locus YBR021W, strain FUR4, hits give low values 0.98 | locus YBR023C, strain chs3, hits give low values 1.01 | locus YBR171W, strain sec66, hits give low values 0.99 | locus YBR229C, strain ROT2, hits give low values 1.01 | locus YBR231C, strain swc5, hits give low values 0.971 | locus YBR279W, strain paf1, hits give low values 0.999 | locus YCL011C, strain gbp2, hits give low values 1 | locus YCL016C, strain dcc1, hits give low values 1.03 | locus YCL029C, strain bik1, hits give low values 1 | locus YCL069W, strain vba3, hits give low values 0.988 | locus YCR088W, strain abp1, hits give low values 0.987 | locus YDL005C, strain med2, hits give low values 0.997 | locus YDL035C, strain GPR1, hits give low values 1.02 | locus YDL040C, strain nat1, hits give low values 1 | locus YDL074C, strain BRE1, hits give low values 1.05 | locus YDL101C, strain DUN1, hits give low values 1.01 | locus YDL134C, strain PPH21, hits give low values 1.01 | locus YDL185W, strain tfp1, hits give low values 1 | locus YDL192W, strain arf1, hits give low values 1.01 | locus YDR001C, strain nth1, hits give low values 0.987 | locus YDR069C, strain doa4, hits give low values 0.997 | locus YDR101C, strain arx1, hits give low values 1.01 | locus YDR137W, strain rgp1, hits give low values 0.982 | locus YDR150W, strain NUM1, hits give low values 1.02 | locus YDR159W, strain sac3, hits give low values 0.935 | locus YDR162C, strain NBP2, hits give low values 1.02 | locus YDR195W, strain ref2 0.961 | locus YDR297W, strain sur2, hits give low values 1 | locus YDR318W, strain mcm21, hits give low values 0.993 | locus YDR334W, strain swr1, hits give low values 0.946 | locus YDR335W, strain msn5, hits give low values 0.994 | locus YDR388W, hits give low values 1.01 | locus YDR392W, strain spt3, hits give low values 0.965 | locus YDR502C, strain sam2, hits give low values 1 | locus YEL003W, strain gim4, hits give low values 0.983 | locus YEL037C, strain rad23, hits give low values 0.976 | locus YEL061C, strain CIN8 (second series), hits give low values 0.962 | locus YEL061C, strain CIN8, hits give low values 1.01 | locus YER015W, strain faa2, hits give low values 0.993 | locus YER016W, strain bim1, hits give low values 1.02 | locus YER110C, hits give low values 1 | locus YER111C, strain swi4, hits give low values 0.999 | locus YER155C, strain BEM2 (second series), hits give low values 0.99 | locus YER155C, strain BEM2, hits give low values 1 | locus YER167W, strain BCK2, hits give low values 1.01 | locus YFR010W, strain ubp6, hits give low values 0.942 | locus YGL078C, strain dbp3, hits give low values 1.02 | locus YGL086W, strain mad1, hits give low values 1.01 | locus YGL167C, strain pmr1, hits give low values 0.983 | locus YGL173C, strain kem1, hits give low values 0.97 | locus YGL227W, strain vid30, hits give low values 0.98 | locus YGL240W, strain doc1, hits give low values 0.955 | locus YGL248W, strain PDE1, hits give low values 1 | locus YGL253W, strain hxk2, hits give low values 1 | locus YGR078C, strain PAC10, hits give low values 1.05 | locus YGR135W, strain pre9, hits give low values 1 | locus YGR229C, strain SMI1, hits give low values 1.03 | locus YGR252W, strain gcn5, hits give low values 0.935 | locus YHR013C, strain ard1, hits give low values 1 | locus YHR027C, strain rpn1, hits give low values 0.996 | locus YHR030C, strain SLT2, hits give low values 1.02 and 1.05 | locus YHR079C, strain IRE1 (second series), hits give low values 1.01 | locus YHR079C, strain IRE1, hits give low values 1.06 | locus YHR094C, strain hxt1, hits give low values 1 | locus YHR129C, strain ARP1, hits give low values 1.01 | locus YHR142W, strain chs7, hits give low values 0.992 | locus YHR200W, strain rpn10, hits give low values 1 | locus YIL066C, strain RNR3, hits give low values 1.02 | locus YIL073C, strain SPO22, hits give low values 1.04 | locus YIL125W, strain kgd1, hits give low values 0.994 | locus YIR030C, strain dcg1, hits give low values 1.02 | locus YJL092W, strain hpr5, hits give low values 1 | locus YJL095W, strain BCK1 (second series), hits give low values 0.996 | locus YJL095W, strain BCK1, hits give low values 1.02 and 1.05 | locus YJL115W, strain asf1, hits give low values 0.979 | locus YJL129C, strain trk1, hits give low values 1 | locus YJL134W, strain LCB3, hits give low values 1.01 | locus YJL154C, strain vps35, hits give low values 0.977 | locus YJL164C, strain tpk1, hits give low values 0.979 | locus YJL166W, strain qcr8, hits give low values 0.981 | locus YJL168C, strain set2, hits give low values 0.992 | locus YJL187C, strain SWE1 (second series), hits give low values 1.02 | locus YJL187C, strain SWE1, hits give low values 1.02

Source: PubChem BioAssay AID1159580 (chemical genetic matrix, 2015)
